PubChem BioAssay AID1224855 (National Center for Advancing Translational Sciences (NCATS), 2016)
Results filed as inconclusive are left out. Activity calls are given as the source filed them. Calls come from the whole dose curve; as a rule, active = well fitted inhibition curve with a large enough effect; inconclusive = small, poorly fitted or top-dose-only effect; inactive = no such curve, though single readings can be large or run the other way.

test: Confirmation assay for measurement of the activity of small molecule inhibitors on Zika virus induced Caspase-3 activity in human iPSC derived neural progenitor cells (hNPCs); conditions: hNPC ZIKV-induced caspase-3/7, Caspase-Glo luminescence, 6 h; series mostly up to 46.1 µM; activity, negative = inhibition: at the top concentration
In short: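 Luminescence readout (Caspase-Glo 3/7, 30 min RT) of caspase activity in hNPCs after 6 h ZIKV infection (2 FFU/cell); compound added 1 h before virus. Normalized to uninfected and infected wells.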

SMILES | activity, negative = inhibition | Potency
CCCC(=O)OC[C@@H](OC(=O)CCC)[C@@H](OC(=O)CCC)[C@H](Cn1c2nc(=O)[nH]c(=O)c-2nc2cc(C)c(C)cc21)OC(=O)CCC | 23% (inactive) | 
Nc1ccc2c(c1)CN1C(=O)c3ccccc3C1=N2 |  | 1.9 µM (active)
Cc1oncc1C(=O)Nc1ccc(C(F)(F)F)cc1 |  | 1.38 µM (active)
COc1ccc(-c2coc3cc(O)ccc3c2=O)cc1 |  | 8.69 µM (active)
O=c1c(-c2ccc(O)cc2)coc2cc(O)ccc12 |  | 13.8 µM (active)
O=C(O)c1cccc(-c2noc(-c3ccccc3F)n2)c1 |  | 1.73 µM (active)
CCN1CCC(n2cc(CNc3cc(Cl)c4ncc(C#N)c(Nc5ccc(F)c(Cl)c5)c4c3)nn2)CC1 | 37.8% (inactive) | 
COc1ccc2nc(NC(=O)Nc3ccccc3)sc2c1 |  | 8.69 µM (active)
O=C(Nc1ccc(C(=O)O)c(O)c1)c1ccccc1 |  | 4.35 µM (active)
NC1CCC(Nc2nc(Nc3ccc(C(=O)N4CCCCC4)cc3)c3ncn(-c4cccc(F)c4)c3n2)CC1 (centres undefined) | 150% (inactive) | 
CCCCCCCC/C=C/C(=O)O | -27% (inactive) | 
N#C/C(=C\c1ccc(O)c(O)c1)C(=O)Nc1ccccc1 |  | 15.5 µM (active)
Cc1cc(O)c2c(c1)C(=O)c1cc(O)cc(O)c1C2=O |  | 1.95 µM (active)
CC1=C(CO)C(=O)O[C@@H]([C@@H](C)[C@H]2CC[C@H]3[C@@H]4C[C@H]5O[C@]56[C@@H](O)C=CC(=O)[C@]6(C)[C@@H]4CC[C@]23C)C1 | -16.7% (inactive) | 
C[C@@H](N)c1ccc(C(=O)Nc2ccnc3[nH]ccc23)cc1 | 2.76% (inactive) | 
CN1CC(=O)N2C(Cc3c([nH]c4ccccc34)[C@H]2c2ccc3c(c2)OCO3)C1=O (some centres undefined) | 6.79% (inactive) | 
CN1CC(=O)N/C1=N/C(=O)Nc1cccc(Cl)c1 |  | 4.35 µM (active)

SMILES | activity, negative = inhibition | Potency
CCCS(=O)c1ccc2nc(NC(=O)OC)[nH]c2c1 (centres undefined) |  | 8.69 µM (active)
O=c1oc2cc(O)ccc2s1 | 8.59% (inactive) | 
O=C(Nc1ncc([N+](=O)[O-])s1)c1cccs1 |  | 1.23 µM (active)
CCC(C(=O)O)c1ccc(N2Cc3ccccc3C2=O)cc1 (centres undefined) |  | 5.48 µM (active)
CC(=Cc1ccccc1)C=C1SC(=S)N(CC(=O)O)C1=O |  | 15.5 µM (active)
CC(C(=O)O)c1ccc(C(=O)c2ccccc2)s1 (centres undefined) |  | 6.9 µM (active)
Cc1ccc(O)c(N=Nc2ccccc2)n1 |  | 1.23 µM (active)
Clc1ccccc1-c1nc(-c2ccncc2)no1 |  | 4.35 µM (active)
O=C(O)[C@H](CC(=O)N1C[C@@H]2CCCC[C@H]2C1)Cc1ccccc1 | -27.9% (inactive) | 
O=C(c1ccccc1)c1ccc2n1CCC2C(=O)O (centres undefined) |  | 13.8 µM (active)
CN(C)c1ccc(N=NS(=O)(=O)O)cc1 | -26.5% [at 88.3 µM] (inactive) | 
Nc1ncnc2c1ncn2[C@@H]1O[C@@H](CO)[C@H](O)[C@H]1O | 2.2% [at 23.8 µM] (inactive) | 
CC(=NNC(=S)N1CCC1)c1ccccn1 | -10.5% (inactive) | 
Cc1cccc(C#Cc2ccccc2)n1 |  | 3.46 µM (active)
O=C1NC(=O)C(=Cc2ccc(-c3ccc(F)cc3)o2)S1 |  | 9.75 µM (active)
O=S(=O)(O)CCSSCCS(=O)(=O)O | 18.3% (inactive) | 
CC(C)c1ccc2oc3nc(N)c(C(=O)O)cc3c(=O)c2c1 |  | 1.73 µM (active)
